CYP2C19 inh: human CYP2C19 inhibition | hit rate 21% among 96,000 | P33261 | inhibition, % at 5 µM | CYP2C19 Supersomes, luciferin-H EGE luminescence, 30 min | AID 778;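 active = CYP2C19 inhibition above a set limit at 5 µM in the primary screen, cut at about 50% in these data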;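 note: plate controls were negative control wells for no effect and 2.5 mM tranylcypromine positive control for full effect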
CYP2C9 activ: CYP2C9 (human) activation; activation factor at 5 µM; P11712; hit rate 1.4% among 96,000; recombinant CYP2C9, luciferin-H conversion, luminescence; stronger effect = higher value; factor 1 = untreated enzyme, 0 = blocked;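 active = activation factor of 2 or more for CYP2C9 at a 5 µM dose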;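 note: 0 = sulfaphenazole-blocked wells and 1 = vehicle-only wells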
Target sequence (P11712 whole entry, looked up): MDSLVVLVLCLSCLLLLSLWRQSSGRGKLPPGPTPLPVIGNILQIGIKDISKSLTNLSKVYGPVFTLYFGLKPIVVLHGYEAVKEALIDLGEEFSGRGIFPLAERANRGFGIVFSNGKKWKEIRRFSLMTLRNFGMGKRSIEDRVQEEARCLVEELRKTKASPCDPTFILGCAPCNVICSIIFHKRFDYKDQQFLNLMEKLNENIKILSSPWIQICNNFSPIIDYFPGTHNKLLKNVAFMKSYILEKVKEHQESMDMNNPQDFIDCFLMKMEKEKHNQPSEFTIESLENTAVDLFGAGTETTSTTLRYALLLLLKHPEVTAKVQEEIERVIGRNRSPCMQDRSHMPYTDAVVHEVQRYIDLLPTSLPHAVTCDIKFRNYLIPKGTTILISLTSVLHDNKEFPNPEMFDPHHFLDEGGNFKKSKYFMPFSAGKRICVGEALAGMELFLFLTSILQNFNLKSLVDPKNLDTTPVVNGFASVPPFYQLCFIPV
CYP2C19 activ: increases human CYP2C19 enzyme activity. recombinant CYP2C19, luciferin-H EGE luminescence; stronger effect = higher value; 0 = fully inhibited enzyme, 1 = untreated enzyme. activation factor at 5 µM. 96,000 tested, under 10 active. AID 1025;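 active = activation factor of at least 2 at 5 µM in the primary screen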;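 note: 0 = wells with 2.5 mM tranylcypromine and 1 = vehicle-only wells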
EphB4 antag: blocks human EphB4 binding to ephrin-B2; EphB4 LBD / TNYL-RAW-Alexa532 peptide, fluorescence polarization; inhibition, % at 7 µM; hit rate 0.15% among 97,000; AID 720;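 active = inhibition above the screen-wide mean inhibition plus 3 SD, cut at about 15% in these data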;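 note: 0% = DMSO wells and 100% = excess unlabeled TNYL-RAW peptide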
CYP2C9 inh: human CYP2C9 inhibition; P11712; CYP2C9 Supersomes, luciferin-H conversion, luminescence; inhibition, % at 5 µM; hit rate 20% among 96,000; AID 777;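 active = blocking of liver enzyme CYP2C9 beyond about 50% at 5 µM, limit read from the data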
Numbers without * were called inactive; . = no result given. The list is not random: actives were taken first. Their share in the collection is about 27%.

SMILES	CYP2C19 inh	CYP2C9 activ	CYP2C19 activ	EphB4 antag	CYP2C9 inh
O=C(N/N=C/c1cccc([N+](=O)[O-])c1)c1ccc2nc[nH]c2c1	24	0.5	0.8	-5	51*
COc1cc(/C=N/NC(=O)Nc2cccc3nsnc23)cc(OC)c1OC	5	0.4	0.9	13	56*
COCC(=O)Nc1ccccc1C#N	4	1	1	6	-5
CCCCCCCCCc1nc(N)n[nH]1	48	0.7	0.5	-3	27
O=C(COC(=O)c1ccc(F)cc1)Nc1ccccc1N1CCOCC1	.	.	.	-7	.
CC(OC(=O)Cn1c(C(F)(F)F)nc2ccccc21)C(N)=O (stereo not drawn)	-1	1	1	1	-4
O=C(c1cccc(C(=O)N2CCN(c3ncccn3)CC2)c1)N1CCN(c2ncccn2)CC1	0	0.9	1	7	13
CN1C(=O)N(C)C2(c3ccccc3)Nn3c(s/c(=C/c4ccco4)c3=O)=NC12c1ccccc1 (stereo not drawn)	2	0.7	1	12	28
O=C(NCC1CCCO1)c1ccc2c(c1)OCO2 (stereo not drawn)	26	0.9	0.7	8	5
CC(=O)c1cccc(OCCN2C(=O)NC(C)(C)C2=O)c1	34	0.5	0.7	3	50*
COCn1c(-c2ccccc2)nc2ccccc21	27	0.8	0.7	3	18
Cc1cc(C(=O)CSc2nnc(N)s2)c(C)n1CCc1ccc(Cl)cc1	89*	0.2	0.1	0	79*
Cc1cccc2cc(C#N)c(NCCCn3ccnc3)nc12	98*	0	0	2	98*
O=C(CN1CCOCC1)Nc1nc2ccc(Br)cc2s1	15	0.3	0.8	6	65*
CC(=O)CC(c1ccc([N+](=O)[O-])cc1)c1c(O)c2ccccc2oc1=O (stereo not drawn)	15	0.2	0.8	5	76*
COc1ccc(Oc2nnc(-c3ccccc3)cc2C#N)cc1	-16	1.1	1.2	7	-11
CC(C)(C)C1=Nn2c(nnc2-c2n[nH]c3c2CCC3)SC1	-4	1	1	3	3
C=CCSc1ccsc1C(=O)O	-5	1.1	1	-4	-14
COc1cc(-c2nn3c(-c4ccco4)nnc3s2)cc(OC)c1OC	1	0.7	1	.	28
CC(C)Cc1nnc(NC(=O)CSc2nc(N)cc(=O)[nH]2)s1	-6	1.3	1.1	7	-26
Cc1ccc2c(Cl)c(C(=O)Nc3cc(C)on3)sc2c1	10	0.8	0.9	0	17
COc1cc(CO)cc(Br)c1OCc1cccnc1	80*	2.1*	0.2	.	-109
Cc1ccc(CC(=O)Nc2cccc(C)n2)cc1	74*	0.8	0.3	-6	23
Cc1ccc(NC(=O)N(CCCN2CCOCC2)Cc2cccs2)cc1C	63*	0.5	0.4	-7	53*
COc1ccc(CN(C(=O)c2ccc(-c3ccccc3)[nH]2)C(C(=O)NCC2CCCO2)c2ccc(C)o2)cc1 (stereo not drawn)	58*	0.5	0.4	-13	46
SMILES	CYP2C19 inh	CYP2C9 activ	CYP2C19 activ	EphB4 antag	CYP2C9 inh
COc1ccc(NC(=S)N2CCC(C(=O)N3CCCCCC3)CC2)cc1	-9	1	1.1	4	-3
CC(C)Cn1c(SCC(=O)c2ccc(Cl)s2)nnc1-c1ccco1	67*	0.3	0.3	-13	72*
CCN1C(=O)C(O)(CC(=O)c2cc(C)ccc2C)c2ccccc21 (stereo not drawn)	44	1	0.6	-7	-2
O=C(CSCc1ccc(F)cc1)Nc1ccccc1	94*	1.6	0.1	-7	-56
O=C(Nc1ccccc1N1CCN(C(=O)c2ccccc2)CC1)c1cc2ccccc2o1	97*	0	0	5	96*
O=C(NCc1ccco1)c1cc(-c2ccc(F)cc2)on1	11	1	0.9	0	3
COc1ccccc1-c1cc(C(=O)NCc2ccc(Cl)cc2)no1	29	3.2*	0.7	-1	-220
FC(F)(F)c1ccc(-n2ccnc2)nc1	52*	0.6	0.5	-1	38
O=C(NCc1ccc2c(c1)OCO2)c1cccc(N2CCCC2=O)c1	69*	0.4	0.3	-7	61*
O=C(CSc1n[nH]c(-c2ccccc2)n1)c1ccccc1	47	0.8	0.5	1	25
CC(=O)Nc1ccc(NC(=O)c2ccccc2N(C)S(C)(=O)=O)cc1	-16	1.1	1.2	6	-13
CC1(c2ccc3c(c2)OCO3)NC(=O)N(CC(=O)NCCC2=CCCCC2)C1=O (stereo not drawn)	9	0.8	0.9	-9	19
COc1ccccc1OCc1nnc(SCC(=O)c2cc(Cl)ccc2OC)o1	8	2.6*	0.9	-2	-156
Cn1c(SCc2nn[nH]n2)nc2c1c(=O)n(Cc1ccccc1Cl)c(=O)n2C	-4	0.5	1	-1	55*
O=C(Nc1cccc(C(F)(F)F)c1)c1ccco1	3	1.3	1	-2	-33
COC(=O)c1ccccc1NC(=O)C1CC(=O)N(C2CCCCC2)C1 (stereo not drawn)	66*	0.4	0.3	.	59*
Cc1cc(C)n(-c2nc3ccccc3nc2N2CCN(S(=O)(=O)c3ccc4ccccc4c3)CC2)n1	33	0.5	0.7	-3	50
COC(=O)c1ccc(NC(=O)COc2ccc(S(=O)(=O)NC(C)C)cc2)cc1	-10	0.7	1.1	3	29
COCCNC(=O)NC1(C(F)(F)F)Oc2ccc(Cl)cc2O1 (stereo not drawn)	25	0.9	0.7	3	10
CCCCc1cc(=O)oc2c(CN(CC)CC)c(O)c(Cl)cc12	-17	1	1.2	-1	3
CCc1ccc(NC(=O)N(Cc2ccco2)C(C)c2cccs2)cc1 (stereo not drawn)	24	0.6	0.8	-2	42
Cn1c(SCC(=O)c2ccc(-c3ccccc3)cc2)nnc1-c1ccco1	68*	0.4	0.3	-9	56*
Cc1cc(N2CC(=O)N(CCc3ccccc3)C(=O)C2)n2ncnc2n1	-7	1	1.1	-3	2
Cc1ccc(C(=O)CCNc2ccccc2)o1	35	1	0.7	0	-1
CCc1nn(CC(=O)NCCN2CCN(C)CC2)c(=O)c2cc3occc3n12	-23	1.3	1.2	.	-30
SMILES	CYP2C19 inh	CYP2C9 activ	CYP2C19 activ	EphB4 antag	CYP2C9 inh
O=C(Nc1nnc(-c2cccs2)o1)c1ccco1	-4	0.7	1	-3	34
C=CCn1c(O)c(C(CC)=Nc2ccccc2NC(=O)CC)c(=O)[nH]c1=O	72*	0.4	0.3	5	60*
O=C1Nc2ccc(F)cc2C12SCCS2	43	2.3*	0.6	4	-127
COc1ccc(OCCSc2nnc(-c3ccc(OC)cc3)n2N)cc1	38	0.7	0.6	-1	32
Cc1ccc(C(=O)CSc2n[nH]c(C)n2)cc1	52*	1.1	0.5	-1	-15
O=c1cc(CSc2ccc(S(=O)(=O)N3CCCCC3)cn2)nc2sccn12	66*	0.2	0.3	-1	80*
O=C1C=C(NCc2ccccc2)C2(CCCCC2)O1	70*	0.9	0.3	-1	12
